Measurements from PubChem BioAssay (EPA / NIEHS).
Activity calls are given as the source filed them. Rule for the calls: active = hit-call score of the fitted dose curve at least 0.9, where 1 is the maximum; inactive = score below 0.9.

Assay: APR_HepG2_MitoMembPot_72hr: Apredica 72-hour HepG2 Assay for Mitochondrial Membrane Potential (AID 2282917)
Conditions: imaging, actives raise or lower the signal
Procedure: APR_HepG2_72hr is a cell-based, multiplexed-readout assay that uses HepG2, a human liver cell line, with measurements taken at 72 hours after chemical dosing in a 384-well plate.APR_HepG2_MitoMembPot_72hr is one of 10 assay component(s) measured or calculated from the APR_HepG2_72hr assay. It is designed to make measurements of dye binding, a form of membrane potential reporter, as detected with fluorescence intensity signals by HCS Fluorescent Imaging technology.Data from the assay component APR_HepG2_MitoMembPot_72hr was analyzed into 1 assay endpoint. This assay endpoint, APR_HepG2_MitoMembPot_72hr, was analyzed with bidirectional fitting relative to DMSO as the negative control and baseline of activity. Using a type of membrane potential reporter, gain or loss-of-signal activity can be used to understand changes in the signaling. Furthermore, this assay endpoint can be referred to as a primary readout, because this assay has produced multiple assay endpoints where this one serves a signaling function. To generalize the intended target to other relatable targets, this assay endpoint is annotated to the cell morphology intended target family, where the subfamily is organelle conformation.
Cells were treated with dimethyl sulfoxide (DMSO) as a solvent control at a final concentration of 0.5% v/v or with compounds in DMSO with a resulting final DMSO concentration of 0.5% v/v. Compound treatment was done at concentrations of 0.39, 0.78, 1.56, 3.12, 6.24, 12.5, 25, 50, 100, and 200 uM in duplicate on each plate. Cells were treated with compounds for 1, 24, or 72 hr. Carbonyl […] m-chloro-phenylhydrazone (CCCP) and taxol were used as positive controls for mitochondrial function and cytoskeletal stability, respectively; DMSO served as the negative control for this experiment. Cells were fixed by the direct addition of 50 uL formaldehyde in Hank's Balanced Salt Solution (HBSS) to a final concentration of 3.7%. After incubation in the fixation medium for 30 min at room temperature (293-298 K), cells were rinsed twice with HBSS and treated with cell permeabilization buffer (16 uL of 0.5% Triton X-100) for 10 min at room temperature (293-298 K) before labeling. For mitochondrial membrane potential and mitochondrial measurements, pre-fixed cells were incubated with 50 uL of MitoTracker Red CMXRos (Invitrogen) at a concentration of 250 nM for 30 min before fixation. In the remaining cases, post-fixed cells were labeled by incubation with a multiplexed mixture of primary antibodies in HBSS for 60 min at room temperature (293-298 K) to detect immunoreactivity of c-Jun (1:500), phospho-histone H3 (1:100), phospho-histone H2A.x (1:200), p53 (1:400), alpha-tubulin (1:200) and Hoechst 33342 (2 ug/mL). Cells were labeled for multiplexed imaging on two separate plates: a) Hoechst 33342, MitoTracker Red, phospho-histone H3, and alpha-tubulin, and b) Hoechst 33342, phospho-histone H2A.x, and c-Jun. A final rinse with HBSS (50 uL) was performed before analysis. The primary and secondary antibodies for the proteins were phospho-histone H3 (rabbit anti-phospho-histone H3 and FITC-donkey anti-rabbit IgG), phospho-histone H2A.x (mouse anti-phospho-histone H2A.x and FITC-donkey anti-mouse IgG), c-Jun (rabbit anti-phospho-c-Jun and Cy3-donkey anti-rabbit IgG), p53 (sheep anti-p53 and Cy5-donkey anti-sheep IgG), alpha-tubulin (mouse anti-alpha-tubulin and Cy5-donkey anti-mouse IgG). These antibodies are available as the CellCiphr HepG2 assay kit (Millipore).Digital images of each well were captured using a Cellomics ArrayScan VTI (Thermo Scientific Cellomics) (0.8 NA objective, 0.63x optical coupler, and XF-93 filter set) at 20x magnification. The images were acquired using the autofocus feature of the ArrayScan instrument, which entails the following steps. First, the camera focuses on channel 1 (Hoechst 33342), where nuclei are identified. Second, a Z offset of 1 um is used for capturing mitochondria (MitoTracker Red). […]

SMILES | AC50 | outcome
CC(C)=CC1C(C(=O)OCc2coc(Cc3ccccc3)c2)C1(C)C (stereo not given) | 159 µM (active) | –
CCC(C)n1c(=O)[nH]c(C)c(Br)c1=O (stereo not given) | – | inactive
CCNC(=O)NC(=O)C(C#N)=NOC | – | inactive
CN=C=S | – | inactive
CCOc1nc(F)cc2nc(S(=O)(=O)Nc3c(Cl)cccc3Cl)nn12 | – | inactive
Cc1ccc(N=CN(C)C=Nc2ccc(C)cc2C)c(C)c1 | – | inactive
COP(=S)(OC)Oc1ccc([N+](=O)[O-])c(C)c1 | – | inactive
CO/N=C(/C1=NOCCO1)c1ccccc1Oc1ncnc(Oc2ccccc2Cl)c1F | 12.7 µM (active) | –
Cc1nc(N(C)C)nc(OC(=O)N(C)C)c1C | – | inactive
O=P(O)(O)CCCl | – | inactive
CCCCOCN(C(=O)CCl)c1c(CC)cccc1CC | 33.2 µM (active) | –
O=c1n(Cl)c(=O)n(Cl)c(=O)n1Cl | – | inactive
Nc1c(Cl)c(F)nc(OCC(=O)O)c1Cl | – | inactive
CCCCC(O)(Cn1cncn1)c1ccc(Cl)cc1Cl (stereo not given) | – | inactive
O=C(O)c1c(Cl)ccc2cc(Cl)cnc12 | – | inactive
COC(=O)N(C(=O)N1CO[C@@]2(C(=O)OC)Cc3cc(Cl)ccc3C2=N1)c1ccc(OC(F)(F)F)cc1 | – | inactive
CCN(CC)c1nc(C)cc(OP(=S)(OC)OC)n1 | – | inactive
CCCC(=NOCC)C1=C(O)CC(CC(C)SCC)CC1=O (stereo not given) | – | inactive
Nc1cnn(-c2ccccc2)c(=O)c1Cl | – | inactive
O=C(Nc1ccccc1-c1ccc(Cl)cc1)c1cccnc1Cl | – | inactive

SMILES | AC50 | outcome
COC(=O)NC(=S)Nc1ccccc1NC(=S)NC(=O)OC | – | inactive
CC1(C)CCC(=Cc2ccc(Cl)cc2)C1(O)Cn1cncn1 (stereo not given) | – | inactive
COC(=O)NS(=O)(=O)c1ccc(N)cc1 | – | inactive
CCOc1cc(C(C)(C)C)ccc1C1COC(c2c(F)cccc2F)=N1 (stereo not given) | – | inactive
Cc1c(COC(=O)[C@@H]2[C@H](/C=C(\Cl)C(F)(F)F)C2(C)C)cccc1-c1ccccc1 | – | inactive
COCc1cnc(C2=NC(C)(C(C)C)C(=O)N2)c(C(=O)O)c1 (stereo not given) | – | inactive
CCSC(=O)N1CCCCCC1 | – | inactive
Cn1c(-c2ccccc2)cc(-c2ccccc2)[n+]1C | – | inactive
CNC(=O)N(C)c1nnc(C(C)(C)C)s1 | – | inactive
CC(C)Oc1cccc(NC(=O)c2ccccc2C(F)(F)F)c1 | – | inactive
CC(C)N1C(=O)N(c2ccccc2)CSC1=NC(C)(C)C | – | inactive
CCNP(=S)(OC)O/C(C)=C/C(=O)OC(C)C (stereo not given) | – | inactive
CNC(=O)Oc1cccc2ccccc12 | 76.9 µM (active) | –
CS(=O)(=O)c1cc(C(F)(F)F)ccc1C(=O)c1cnoc1C1CC1 | – | inactive
COP(=S)(OC)SCn1nnc2ccccc2c1=O | – | inactive
CCOP(=O)(OCC)Oc1nc(Cl)c(Cl)cc1Cl | – | inactive
CCOC(=O)C(C)OC(=O)c1cc(Oc2ccc(C(F)(F)F)cc2Cl)ccc1[N+](=O)[O-] (stereo not given) | 19.8 µM (active) | –
CSC(=O)c1c(C(F)F)nc(C(F)(F)F)c(C(=O)SC)c1CC(C)C | – | inactive
COC(=O)c1c(C(F)F)nc(C(F)(F)F)c(C2=NCCS2)c1CC(C)C | – | inactive
OC(c1ccc(Cl)cc1)(c1ccc(Cl)cc1)C(Cl)(Cl)Cl | – | inactive
